The values that follow come from PubChem BioAssay AID738 (SRMLSC, 2007).

In all, about 98,000 compounds went through this assay and about 4,900 (5%) were called active. Cut-off read from the data, not from the text of the source: active = inhibition above about 30%; inactive = the rest. Shown is part of a subset that was picked to be rich in actives.

As a reminder, the inhibition is the relative decrease from the control value, in per cent.

This experiment in a line: growth inhibition of yeast control strain, primary screen, counter-screen for post-Golgi transport modulator project (AID 738). Particulars: efflux-deficient yeast background strain, growth absorbance A615, 16 h; at 10 µM; active compounds read high. For orientation: The purpose of a counterscreen is to sort out artefacts and off-target activity.
As for `Cc1cccc(NC(=O)c2ccc3ccccc3n2)n1`, the inhibition is 12.6% (inactive).
To `FC(F)(F)c1nc2ccccc2nc1N/N=C/c1ccc(Cl)cc1` belongs -2.3% (inactive); to `CCOC(=O)C1Cn2c(nc3c(c2=O)C(C)(CC)Cc2ccccc2-3)S1` (stereo not given), 39.9% (active); to `Cc1cc2cc3c(cc2nc1SCC(=O)Nc1c(C)cccc1C)CCC3`, 13.7% (inactive).
To `Cc1nn(C)cc1C(=O)NNC(=S)Nc1ccc(Cl)cc1` belongs 2.4% (inactive); to `C#CCNc1nc(C(C)C)nc2c1nnn2Cc1ccccc1F`, 22.2% (inactive); to `O=C(COc1ccccc1)NCc1ccc2c(c1)OCO2`, 9.88% (inactive).
The value for `CCOC(=O)CSc1nnc(-c2cccc(Br)c2)o1` was 31.6% (active).
As for `Cc1c(Br)cc(C(=O)N2CCCCCC2)c(C)c1C`, the inhibition is 38.8% (active).
The value for `Cn1c(=O)n(C)c2cc(/C=N/NC(=O)c3cccc(Br)c3)ccc21` was -10.6% (inactive); that for `Cn1cccc1C(=O)NC(=O)COC(=O)Cc1coc2ccc3ccccc3c12` was 33% (active); that for `N#CC1=C(N)Oc2c(sc3ccccc23)C1c1ccco1` (stereo not given) was 13.9% (inactive).
The value for `N=c1ccn(CC(=O)NC(N)=O)c2ccccc12` was 12.8% (inactive).
The value for `C/C=C/C(=O)OCC(=O)Nc1ccc(F)cc1Cl` was 3.31% (inactive).
Regarding `CCOc1cc(/C=N/O)cc(Br)c1OC`, the inhibition is 9.73% (inactive).
For the molecule `O=C1c2ccccc2C(=O)c2c1cccc2N1CCN(CCO)CC1`, the inhibition is 9.4% (inactive).
On to `COC(=O)C(NC(=O)c1ccc(OC)cc1)(Nc1ncc(S(=O)(=O)c2ccc([N+](=O)[O-])cc2)s1)C(F)(F)F` (stereo not given), for which the inhibition is 6.12% (inactive).
The value for `O=C(CNCCO)NC12CC3CC(CC(C3)C1)C2` was 33.3% (active); that for `COc1ccc(-c2csc(N3CCN(Cc4ccc5c(c4)OCO5)CC3)n2)cc1` was -2.01% (inactive); that for `O=C(NCc1cccnc1)c1cccnc1Sc1ccc(Cl)cc1` was -2.08% (inactive).
Turning to `Cc1cc(OCCOc2cccc3cccnc23)c(C)cc1Cl`, the inhibition was 7.3% (inactive).
As to `O=C(O)/C=C/C(=O)Nc1ccc(F)cc1F`, the inhibition was 11.5% (inactive).
To `CN(C)c1ccc(/C=C2\NC(=S)N(Cc3ccccc3)C2=O)cc1` belongs 21% (inactive); to `COCCNc1nc(-n2nc(C)cc2C)nc2sc3c(c12)CCCC3`, 31.4% (active).
As for `COc1ccccc1N1CCN(CCCCOc2ccc(F)cc2)CC1`, the inhibition is -0.55% (inactive).
To `CCOC(=O)c1ccc(NC(=O)CSc2nnc(COc3ccccc3OC)n2C)cc1` belongs 12.5% (inactive).
To `O=C(CSc1nc(-c2ccco2)cc(C(F)(F)F)n1)N1CCc2ccccc2C1` belongs 30.3% (active); to `CN(CC#CCC(c1ccccc1)c1ccccc1)C(C)(C)C`, 15.3% (inactive).
In the case of `O=C(Nc1ccccc1N1CCCCC1)c1cccc(F)c1`, the inhibition is 31.6% (active).
To `Cc1ccc(Oc2ccc(N)cc2)cc1` belongs 28.3% (inactive).
